Test [1] is described as follows: HepG2 liver cancer cell viability effects, profiling panel, resazurin fluorescence, 24 h, PK04 Diversity Set (AID 1172). Also: test concentration not given here. The note with it: higher = more signal.
Test [2] in a line: basal S. cerevisiae growth modulation, no modifier, primary screen, OD600, strain BY4716, 24 h, basal condition (AID 1173). The note with it: OD600, 24 h, higher = more signal, called active from +8 up or from −8 down.
Test [3] can be described thus: MM1S myeloma cell viability, profiling panel, resazurin fluorescence, basal, 24 h, PK04 Diversity Set (AID 1174).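 Also: MM1S multiple myeloma cell line; test concentration not given here.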 The note with it: higher = more signal, called active from +8 up or from −8 down. A general note: Alamar Blue is a resazurin reagent that responds to reducing activity.
Test [4] deals with Dihydroorotate dehydrogenase (quinone), mitochondrial (Plasmodium falciparum (isolate 3D7)) (UniProt Q08210). As to the kind of experiment: PfDHODH enzyme inhibitors, primary screen, biochemical, C-terminal His tag, absorbance 600 nm (AID 1175).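 Also: recombinant parasite enzyme with a five histidine tag at its C terminus; test concentration not given here.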 The settings on record: DCIP absorbance 600 nm, higher = more signal, called active from +8 up or from −8 down.
Chain of Dihydroorotate dehydrogenase (quinone), mitochondrial (Plasmodium falciparum (isolate 3D7)) (Q08210 whole entry, looked up): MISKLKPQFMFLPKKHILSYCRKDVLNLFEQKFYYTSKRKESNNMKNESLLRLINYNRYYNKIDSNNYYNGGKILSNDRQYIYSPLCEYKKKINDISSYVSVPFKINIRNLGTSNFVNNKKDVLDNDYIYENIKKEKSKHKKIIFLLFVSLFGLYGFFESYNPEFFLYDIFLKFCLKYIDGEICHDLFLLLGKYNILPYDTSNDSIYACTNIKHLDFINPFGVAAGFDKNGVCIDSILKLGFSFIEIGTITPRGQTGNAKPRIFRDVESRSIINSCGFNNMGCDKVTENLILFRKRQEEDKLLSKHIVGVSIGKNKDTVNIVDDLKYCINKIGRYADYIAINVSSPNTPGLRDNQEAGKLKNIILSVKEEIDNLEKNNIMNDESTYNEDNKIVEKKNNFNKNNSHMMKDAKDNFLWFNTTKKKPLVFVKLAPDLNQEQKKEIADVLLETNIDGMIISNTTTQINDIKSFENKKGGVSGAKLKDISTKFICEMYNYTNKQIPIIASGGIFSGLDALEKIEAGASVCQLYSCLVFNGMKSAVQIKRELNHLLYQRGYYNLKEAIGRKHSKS
A short description of test [5]: P. aeruginosa biofilm formation inhibitors, primary screen, strain PAO1, LB-PBS medium, absorbance 600 nm (AID 1176). Also: test concentration not given here. The note with it: P. aeruginosa PAO1 growth/biofilm, A600, 12 h; higher = more signal.
Test [6] can be described thus: S. cerevisiae RM11-1a growth modifiers, primary screen, strain RM11-1a, OD600, basal, 24 h (AID 1177).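 Also: cultures grown under basal conditions with no added stressor; test concentration not given here.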 The settings on record: OD600, 24 h, higher = more signal, called active from +8 up or from −8 down.
Test [7] can be described thus: E. coli acrAB mutant growth effects, primary screen, E. coli filamentation inducers, strain DRC39, OD650, 24 h (AID 1178).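 Also: growth measured as culture turbidity by optical density at 650 nm; test concentration not given here.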 The settings on record: higher = more signal, called active from +8 up or from −8 down.
The nature of test [8]: E. coli acrAB mutant growth effects, primary screen, E. coli filamentation inducers, strain DRC39, OD650, 48 h (AID 1179).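 Also: screen aims at cell division blockers that make cells filament.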 The settings on record: E. coli DRC39 delta-acrAB growth, higher = more signal, called active from +8 up or from −8 down.
The nature of test [9]: RPMI8226 myeloma cell viability, profiling panel, resazurin fluorescence, basal, 24 h, PK04 Diversity Set (AID 1180).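 Also: RPMI8826 multiple myeloma cell line at 5000 cells per well; test concentration not given here.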 The settings on record: higher = more signal.
In test [10] the target is E3 ubiquitin-protein ligase XIAP (Homo sapiens) (UniProt P98170). As to the kind of experiment: XIAP binders, primary screen, biophysical, small-molecule microarray, fluorescence 635 nm (AID 1181).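 Also: score merges 667 nm emission and signal to noise over triplicate slides.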 The note with it: small-molecule microarray binding, higher = more signal.
Chain of E3 ubiquitin-protein ligase XIAP (Homo sapiens) (P98170 whole entry, looked up): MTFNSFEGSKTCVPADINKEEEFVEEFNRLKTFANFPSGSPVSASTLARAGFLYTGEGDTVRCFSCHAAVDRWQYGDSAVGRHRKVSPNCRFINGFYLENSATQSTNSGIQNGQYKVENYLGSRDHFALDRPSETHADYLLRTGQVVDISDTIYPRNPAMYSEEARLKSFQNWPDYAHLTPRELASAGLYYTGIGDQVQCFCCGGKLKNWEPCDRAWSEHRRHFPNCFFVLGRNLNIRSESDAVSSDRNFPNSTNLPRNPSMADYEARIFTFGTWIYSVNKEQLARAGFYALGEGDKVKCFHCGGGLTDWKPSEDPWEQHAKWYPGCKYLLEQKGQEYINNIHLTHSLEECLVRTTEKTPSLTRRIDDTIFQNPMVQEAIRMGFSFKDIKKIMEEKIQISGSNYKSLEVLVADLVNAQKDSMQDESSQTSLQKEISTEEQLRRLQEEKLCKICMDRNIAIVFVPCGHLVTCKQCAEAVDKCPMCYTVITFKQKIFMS

The source made the active and inactive calls. Unless noted, no rule for the calls is given here.

As for `CN(C)CCCC[C@@H]1NC(=O)[C@@H]2C[C@H](C(=O)NCCCCCCNC(=O)CS)[C@H](c3ccc(O)cc3)N2C1=O`, the z-score is 0.155 in [1]; -0.17 (inactive) in test [2]; -0.353 (inactive) in test [3]; 0.767 (inactive) in test [5]; -0.264 (inactive) in test [6]; -0.19 (inactive) in test [7]. The z-score was -0.551 (inactive) in [8] and 0.0875 in test [9]. The figures for the composite z-score in test [4] and in test [10] were -0.173 (inactive) and 0.0013, respectively.

Turning to `COc1cc(C(O)C2C=CC3C(=O)N(c4ccccc4)C(=O)C3N2Nc2ccccc2)cc(OC)c1OC` (stereo not given), the z-score in test [1] is -0.945; in test [2] it was -7.58 (inactive); in [3], -0.191 (inactive); in test [5], 1.11 (inactive); in test [6] it was 0.499 (inactive); in test [7] it was -0.393 (inactive). Moreover, the z-score in test [8] is -0.433 (inactive); in test [9], -0.977. For the same compound, the composite z-score in test [4] was 0.484 (inactive); in test [10], 0.0845.

In the case of `OCCCC1=CC(c2ccc(CN3CCCC3)cc2)N(Cc2cccc(OC(F)(F)F)c2)CC1` (stereo not given), the z-score in test [1] is -2.32; in test [2] it was -5.01 (inactive); in [3], -6.82 (inactive); in test [5], 0.318 (inactive); in test [6] it was 0.195 (inactive); in test [7], -1 (inactive). Besides, the z-score in test [8] was -1.83 (inactive); in test [9], -5.61. The composite z-score in test [4] was -1.2 (inactive); in test [10], 0.215.

For `O=C(NCc1ccccc1)[C@@H]1c2ccccc2C(=O)N(Cc2cc(C(F)(F)F)cc(C(F)(F)F)c2)[C@H]1c1ccc(CO)cc1`, the z-score in [1] is -0.527; in [2] it was -0.247 (inactive); in test [3] it was 0.3 (inactive); in test [5], 0.338 (inactive); in [6], 1.06 (inactive); in [7], 0.324 (inactive). Besides, the z-score in test [8] is 0.0181 (inactive); in [9], 1.03. The composite z-score is 0.819 (inactive) in [4] and -0.147 in test [10].

Consider `C=C(COC)C(=O)CC[C@@H](OC(C)=O)c1ccccc1OCCO`, for which the z-score was 0.463 in test [1]; -0.947 (inactive) in [2]; -0.851 (inactive) in test [3]; 0.166 (inactive) in [5]; -1.56 (inactive) in [6]; 0.661 (inactive) in [7]. For the same compound, the z-score in [8] is -0.061 (inactive); in test [9], -1.09. For the same compound, the composite z-score in test [4] is -1.34 (inactive); in test [10], -0.102.

As for `[N-]=[N+]=Nc1ccccc1C[C@@]1(C(=O)NCc2ccccc2)N=C(c2ccc(OCCCO)cc2)O[C@@H]1c1ccccc1N=[N+]=[N-]`, the z-score was -0.664 in test [1]; -0.353 (inactive) in test [2]; -2.18 (inactive) in [3]; 0.689 (inactive) in test [5]; 0.105 (inactive) in test [6]; 0.969 (inactive) in test [7]. Also, the z-score in test [8] is -0.289 (inactive); in [9], -2.89. The results for the composite z-score in [4] and in test [10] were 0.366 (inactive) and -0.113, respectively.

`CCOC(=O)C1=CC[C@@H](c2ccc(OC)cc2)N(S(=O)(=O)c2ccc(C)cc2)[C@H]1c1ccc(C)cc1`: the z-score in test [1] is 0.164; in [2] it was 1.31 (inactive); in test [3] it was -0.616 (inactive); in test [5], -0.0601 (inactive); in [6], -0.187 (inactive); in test [7], -0.346 (inactive). In addition, the z-score in [8] was -0.148 (inactive); in [9], -0.652. In addition, the composite z-score in test [4] was -0.329 (inactive); in [10], 0.126.

As for `O=C1c2ccccc2[C@@]2(Cc3ccccc3N(Cc3ccccc3)C2=O)[C@H](c2ccc(CO)cc2)N1Cc1ccccc1Cl`, the z-score in [1] was 0.645; in test [2], 0.0388 (inactive); in test [3] it was 0.685 (inactive); in test [5] it was -0.425 (inactive); in test [6] it was 0.0513 (inactive); in test [7], 0.134 (inactive). Also, the z-score was 0.86 (inactive) in test [8] and 0.694 in [9]. Also, the composite z-score in test [4] is -3.2 (inactive); in test [10], 0.147.

For `[N-]=[N+]=Nc1ccccc1[C@H]1OC(c2ccc(OCCCO)cc2)=N[C@@]1(Cc1ccccc1)C(=O)NCC(O)CO` (stereo not given in full), the z-score was 1.21 in test [1]; -1.65 (inactive) in test [2]; -1.21 (inactive) in test [3]; -1.08 (inactive) in test [5]; 0.972 (inactive) in [6]; 0.413 (inactive) in [7]. The values for the z-score in [8] and in test [9] were 0.318 (inactive) and -1.28, respectively. Moreover, the composite z-score in [4] is -0.0513 (inactive); in test [10] it was 0.0487.

`COCCOC(=O)N1C(=O)[C@@]2(c3cc(C#CCNC(N)=O)ccc31)[C@H](C(=O)Nc1nc3ccccc3s1)[C@H]1C(=O)O[C@H](c3ccccc3)[C@H](c3ccccc3)N1[C@@H]2c1ccccc1OCCO`: the z-score in test [1] was 0.0277; in test [2], 0.21 (inactive); in test [3], -0.482 (inactive); in [5] it was 3.44 (inactive); in test [6], 2.32 (inactive); in test [7] it was 0.405 (inactive). Further, the z-score in test [8] is 1.14 (inactive); in test [9], -1.01. In addition, the values for the composite z-score in test [4] and in test [10] were -0.845 (inactive) and -0.155, respectively.

Take `CN1C(=O)C2C(C1=O)C1C=C(c3ccc(CO)cc3)C2C(C2CC2)N1C` (stereo not given): the z-score in test [1] is -0.849; in test [2], 0.385 (inactive); in test [3], -0.485 (inactive); in test [5] it was -0.305 (inactive); in [6], 0.358 (inactive); in test [7], -0.453 (inactive). The z-score in test [8] was -0.335 (inactive); in [9], -0.772. The composite z-score in test [4] was 0.918 (inactive); in test [10], -0.0611.

As to `COc1ccccc1CN1C(=O)c2ccccc2[C@](Cc2ccccc2I)(C(=O)NCC(C)C)[C@@H]1c1ccc(CO)cc1`, the z-score in test [1] was 0.52; in test [2], -0.441 (inactive); in test [3] it was 0.916 (inactive); in test [5], 0.251 (inactive); in test [6] it was -0.337 (inactive); in test [7] it was 1.05 (inactive). Also, the z-score is 1.29 (inactive) in test [8] and 1.11 in test [9]. For the same compound, the composite z-score was 0.133 (inactive) in [4] and -0.02 in [10].

`COCCOC(=O)N1C(=O)[C@@]2(c3cc(C#CCC(C(=O)OC)C(=O)OC)ccc31)[C@H](C(N)=O)[C@H]1C(=O)O[C@H](c3ccccc3)[C@H](c3ccccc3)N1[C@@H]2c1ccc(O)cc1`: the z-score in test [1] was -0.0776; in [2], 2.28 (inactive); in test [3], -2.92 (inactive); in [5] it was 6.87 (inactive); in [6], 3.96 (inactive); in test [7] it was 0.714 (inactive). For the same compound, the figures for the z-score in test [8] and in test [9] were 0.537 (inactive) and -4.48, respectively. For the same compound, the composite z-score is -0.667 (inactive) in test [4] and 0.0727 in [10].

The values are drawn from PubChem BioAssay.
